# From PMC7862700, “An all-to-all approach to the identification of sequence-specific readers for epigenetic DNA modifications on cytosine”
# Columns and labels:
# Assay in all cases: DAPPL (digital affinity profiling via proximity ligation, sequencing); 10 mM Tris-HCl pH 7.5, 50 mM NaCl, 1 mM DTT, 4% glycerol, room temperature, 30 min; GST-TFs on glutathione beads, 16-mer random dsDNA library, 0.1% formaldehyde crosslink after washing; high values mean tight binding
# FLI1 = biological target: T1, FLI1 (Homo sapiens, UniProt Q01543 1-452); conditions: protein: recombinant; tags: N-terminal GST; dsDNA, one strand shown
# T1 sequence: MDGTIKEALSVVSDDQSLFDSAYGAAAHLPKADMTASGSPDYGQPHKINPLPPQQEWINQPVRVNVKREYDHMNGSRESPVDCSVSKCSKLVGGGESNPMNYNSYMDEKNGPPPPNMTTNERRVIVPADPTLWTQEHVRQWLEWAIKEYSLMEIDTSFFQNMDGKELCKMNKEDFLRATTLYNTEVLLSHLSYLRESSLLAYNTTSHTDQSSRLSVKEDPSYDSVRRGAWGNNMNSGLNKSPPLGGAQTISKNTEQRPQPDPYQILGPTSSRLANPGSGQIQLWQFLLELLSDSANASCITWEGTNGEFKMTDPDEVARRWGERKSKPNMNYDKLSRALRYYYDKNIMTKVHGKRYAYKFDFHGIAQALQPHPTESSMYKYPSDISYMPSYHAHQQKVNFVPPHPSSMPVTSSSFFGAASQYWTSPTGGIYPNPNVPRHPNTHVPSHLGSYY
# How it was run: (§1)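 Human transcription factors fused to GST were expressed in yeast, captured on glutathione beads, given DNA barcodes and pooled with a GST-only negative control. Pools were incubated with 200 nmole of a 16-mer random double-stranded DNA library in Tris/NaCl/DTT/glycerol buffer at room temperature for 30 min. They were then washed, crosslinked with 0.1% formaldehyde, proximity-ligated (BsaI/T4 ligase, 1 h, 37 °C), PCR-amplified and sequenced on an Illumina NextSeq500. Binding signal is each 6-mer's read frequency for a factor divided by its frequency for the GST control.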
# ELK1 = biological target: T2, ELK1 (Homo sapiens, UniProt P19419 1-428); conditions: protein: recombinant; tags: N-terminal GST; dsDNA, one strand shown
# T2 sequence: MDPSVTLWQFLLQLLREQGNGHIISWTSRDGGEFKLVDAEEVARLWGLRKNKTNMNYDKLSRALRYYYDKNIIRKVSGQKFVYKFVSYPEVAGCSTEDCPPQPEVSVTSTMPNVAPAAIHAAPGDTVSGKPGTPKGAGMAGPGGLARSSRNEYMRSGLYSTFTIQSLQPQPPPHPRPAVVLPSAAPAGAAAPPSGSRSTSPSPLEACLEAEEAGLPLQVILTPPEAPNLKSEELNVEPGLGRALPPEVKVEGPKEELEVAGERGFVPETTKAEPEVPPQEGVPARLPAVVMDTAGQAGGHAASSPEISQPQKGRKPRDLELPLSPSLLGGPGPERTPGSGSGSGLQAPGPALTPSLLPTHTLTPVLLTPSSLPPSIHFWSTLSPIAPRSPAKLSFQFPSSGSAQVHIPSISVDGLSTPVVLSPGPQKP
# How it was run: as §1
# GABPA = biological target: T3, GABPA (Homo sapiens, UniProt Q06546 1-454); conditions: protein: recombinant; tags: N-terminal GST; dsDNA, one strand shown
# T3 sequence: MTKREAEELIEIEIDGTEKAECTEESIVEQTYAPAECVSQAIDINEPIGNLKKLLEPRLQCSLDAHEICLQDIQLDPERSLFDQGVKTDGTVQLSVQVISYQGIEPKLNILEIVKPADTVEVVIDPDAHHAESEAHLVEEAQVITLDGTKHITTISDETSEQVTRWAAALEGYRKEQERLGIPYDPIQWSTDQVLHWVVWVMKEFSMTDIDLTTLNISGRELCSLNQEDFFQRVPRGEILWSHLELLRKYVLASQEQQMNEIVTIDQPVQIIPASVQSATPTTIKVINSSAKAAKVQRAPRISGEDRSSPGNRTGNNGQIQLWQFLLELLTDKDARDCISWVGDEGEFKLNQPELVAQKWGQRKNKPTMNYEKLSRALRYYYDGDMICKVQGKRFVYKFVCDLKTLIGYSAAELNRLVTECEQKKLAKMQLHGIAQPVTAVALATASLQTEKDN
# How it was run: as §1
# ERG = biological target: T4, ERG (Homo sapiens, UniProt P11308 1-479); conditions: protein: recombinant; tags: N-terminal GST; dsDNA, one strand shown
# T4 sequence: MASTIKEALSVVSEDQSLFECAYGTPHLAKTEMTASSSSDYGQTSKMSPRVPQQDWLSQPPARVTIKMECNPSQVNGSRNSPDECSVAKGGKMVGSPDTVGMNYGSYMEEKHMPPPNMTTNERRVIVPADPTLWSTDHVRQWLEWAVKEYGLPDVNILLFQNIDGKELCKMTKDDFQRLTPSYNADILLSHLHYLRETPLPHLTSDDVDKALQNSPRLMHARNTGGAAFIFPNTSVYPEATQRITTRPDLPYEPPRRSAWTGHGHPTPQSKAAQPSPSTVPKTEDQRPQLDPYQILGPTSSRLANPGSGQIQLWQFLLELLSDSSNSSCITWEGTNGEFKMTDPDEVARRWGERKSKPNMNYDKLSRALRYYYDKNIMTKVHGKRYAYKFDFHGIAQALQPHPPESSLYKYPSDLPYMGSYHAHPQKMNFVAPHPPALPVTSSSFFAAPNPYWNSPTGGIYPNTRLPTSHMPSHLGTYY
# How it was run: as §1
# ELF1 = ELF1 (Homo sapiens, UniProt P32519 1-619); conditions: protein: recombinant; tags: N-terminal GST; dsDNA, one strand shown
# How it was run: as §1
# EHF = biological target: T5, EHF (Homo sapiens, UniProt Q9NZC4 1-300); conditions: protein: recombinant; tags: N-terminal GST; dsDNA, one strand shown
# T5 sequence: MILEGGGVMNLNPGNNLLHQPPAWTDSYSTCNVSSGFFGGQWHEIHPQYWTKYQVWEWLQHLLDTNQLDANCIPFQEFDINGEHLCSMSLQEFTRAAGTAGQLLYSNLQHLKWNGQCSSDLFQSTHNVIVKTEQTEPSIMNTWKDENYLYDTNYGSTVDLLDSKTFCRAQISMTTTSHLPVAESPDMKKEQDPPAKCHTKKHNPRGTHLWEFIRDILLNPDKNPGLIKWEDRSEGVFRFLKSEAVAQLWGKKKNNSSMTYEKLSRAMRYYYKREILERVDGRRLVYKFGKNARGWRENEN
# How it was run: as §1
# SPI1 = SPI1 (Homo sapiens, UniProt P17947 1-270); conditions: protein: recombinant; tags: N-terminal GST; dsDNA, one strand shown
# How it was run: as §1
# SPIB = SPIB (Homo sapiens, UniProt Q01892 1-262); conditions: protein: recombinant; tags: N-terminal GST; dsDNA, one strand shown
# How it was run: as §1
# ELK3 = biological target: T6, ELK3 (Homo sapiens, UniProt P41970 1-407); conditions: protein: recombinant; tags: N-terminal GST; dsDNA, one strand shown
# T6 sequence: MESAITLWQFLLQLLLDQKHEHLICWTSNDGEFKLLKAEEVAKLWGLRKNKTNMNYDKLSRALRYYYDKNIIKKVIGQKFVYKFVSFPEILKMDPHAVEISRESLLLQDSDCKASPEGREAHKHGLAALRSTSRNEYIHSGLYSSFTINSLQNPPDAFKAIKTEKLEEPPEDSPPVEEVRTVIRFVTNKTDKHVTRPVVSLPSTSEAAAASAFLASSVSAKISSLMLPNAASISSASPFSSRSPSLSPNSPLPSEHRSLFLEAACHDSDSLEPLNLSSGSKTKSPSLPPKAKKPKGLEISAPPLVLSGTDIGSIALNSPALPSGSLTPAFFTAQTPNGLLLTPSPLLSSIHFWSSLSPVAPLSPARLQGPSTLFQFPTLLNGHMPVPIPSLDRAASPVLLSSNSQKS
# How it was run: as §1
# FEV = biological target: T7, FEV (Homo sapiens, UniProt Q99581 1-238); conditions: protein: recombinant; tags: N-terminal GST; dsDNA, one strand shown
# T7 sequence: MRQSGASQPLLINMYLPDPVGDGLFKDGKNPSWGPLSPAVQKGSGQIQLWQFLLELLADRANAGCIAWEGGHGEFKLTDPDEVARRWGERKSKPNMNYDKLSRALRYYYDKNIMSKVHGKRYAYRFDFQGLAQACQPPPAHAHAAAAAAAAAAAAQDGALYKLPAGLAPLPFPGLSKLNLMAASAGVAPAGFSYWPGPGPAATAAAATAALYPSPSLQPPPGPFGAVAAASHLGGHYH
# How it was run: as §1
# ETV5 = ETV5 (Homo sapiens, UniProt P41161 1-510); conditions: protein: recombinant; tags: N-terminal GST; dsDNA, one strand shown
# How it was run: as §1
# HSF1 = HSF1 (Homo sapiens, UniProt Q00613 1-529); conditions: protein: recombinant; tags: N-terminal GST; chain copies: 3; dsDNA, one strand shown
# How it was run: as §1
# SPIC = biological target: T8, SPIC (Homo sapiens, UniProt Q8N5J4 1-248); conditions: protein: recombinant; tags: N-terminal GST; dsDNA, one strand shown
# T8 sequence: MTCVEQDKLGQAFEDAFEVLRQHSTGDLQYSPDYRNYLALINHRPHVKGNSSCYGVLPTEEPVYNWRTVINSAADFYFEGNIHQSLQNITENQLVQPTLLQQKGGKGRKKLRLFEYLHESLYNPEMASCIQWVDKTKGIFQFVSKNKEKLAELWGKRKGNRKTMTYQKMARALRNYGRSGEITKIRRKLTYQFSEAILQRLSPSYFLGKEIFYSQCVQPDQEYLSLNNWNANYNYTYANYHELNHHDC
# How it was run: as §1
# ELF4 = ELF4 (Homo sapiens, UniProt Q99607 1-663); conditions: protein: recombinant; tags: N-terminal GST; dsDNA, one strand shown
# How it was run: as §1
# ELK4 = biological target: T9, ELK4 (Homo sapiens, UniProt P28324-2 1-405); conditions: protein: recombinant; tags: N-terminal GST; dsDNA, one strand shown
# T9 sequence: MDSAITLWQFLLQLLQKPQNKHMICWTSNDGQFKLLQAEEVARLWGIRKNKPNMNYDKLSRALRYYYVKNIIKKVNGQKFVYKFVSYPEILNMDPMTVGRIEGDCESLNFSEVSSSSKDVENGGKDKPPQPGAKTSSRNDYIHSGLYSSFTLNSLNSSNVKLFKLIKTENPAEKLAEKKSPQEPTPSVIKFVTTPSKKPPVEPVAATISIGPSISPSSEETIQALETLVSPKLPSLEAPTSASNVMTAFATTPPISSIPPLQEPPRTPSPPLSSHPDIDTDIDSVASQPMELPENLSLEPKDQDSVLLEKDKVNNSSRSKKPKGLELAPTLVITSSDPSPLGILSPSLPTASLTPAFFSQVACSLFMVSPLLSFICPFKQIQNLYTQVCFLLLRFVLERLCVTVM
# How it was run: as §1
# ETV2 = biological target: T10, ETV2 (Homo sapiens, UniProt O00321 1-342); conditions: protein: recombinant; tags: N-terminal GST; dsDNA, one strand shown
# T10 sequence: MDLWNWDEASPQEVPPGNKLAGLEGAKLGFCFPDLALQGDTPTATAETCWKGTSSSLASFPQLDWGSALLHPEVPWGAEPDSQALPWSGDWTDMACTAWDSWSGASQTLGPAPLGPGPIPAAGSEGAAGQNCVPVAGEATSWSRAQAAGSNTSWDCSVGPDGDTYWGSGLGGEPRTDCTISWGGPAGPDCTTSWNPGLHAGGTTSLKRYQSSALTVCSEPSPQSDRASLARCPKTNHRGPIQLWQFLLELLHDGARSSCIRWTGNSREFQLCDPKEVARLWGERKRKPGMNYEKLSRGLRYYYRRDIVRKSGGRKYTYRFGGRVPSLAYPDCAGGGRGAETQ
# How it was run: as §1
# ELF3 = biological target: T11, ELF3 (Homo sapiens, UniProt P78545 1-371); conditions: protein: recombinant; tags: N-terminal GST; dsDNA, one strand shown
# T11 sequence: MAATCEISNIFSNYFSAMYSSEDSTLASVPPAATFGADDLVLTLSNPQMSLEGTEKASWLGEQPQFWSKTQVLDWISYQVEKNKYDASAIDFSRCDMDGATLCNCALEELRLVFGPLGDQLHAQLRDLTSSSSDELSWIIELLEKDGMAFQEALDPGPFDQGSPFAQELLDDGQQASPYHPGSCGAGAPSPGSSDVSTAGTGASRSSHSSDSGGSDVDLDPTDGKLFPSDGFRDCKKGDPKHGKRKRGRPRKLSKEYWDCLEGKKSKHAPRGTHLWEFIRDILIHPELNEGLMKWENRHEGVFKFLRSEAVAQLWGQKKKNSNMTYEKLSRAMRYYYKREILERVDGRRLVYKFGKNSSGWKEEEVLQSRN
# How it was run: as §1
# CRX = CRX (Homo sapiens, UniProt O43186 1-299); conditions: protein: recombinant; tags: N-terminal GST; dsDNA, one strand shown
# How it was run: as §1
# ETV1 = ETV1 (Homo sapiens, UniProt P50549 1-477); conditions: protein: recombinant; tags: N-terminal GST; dsDNA, one strand shown
# How it was run: as §1
# Sequence of CRX (O43186 whole entry): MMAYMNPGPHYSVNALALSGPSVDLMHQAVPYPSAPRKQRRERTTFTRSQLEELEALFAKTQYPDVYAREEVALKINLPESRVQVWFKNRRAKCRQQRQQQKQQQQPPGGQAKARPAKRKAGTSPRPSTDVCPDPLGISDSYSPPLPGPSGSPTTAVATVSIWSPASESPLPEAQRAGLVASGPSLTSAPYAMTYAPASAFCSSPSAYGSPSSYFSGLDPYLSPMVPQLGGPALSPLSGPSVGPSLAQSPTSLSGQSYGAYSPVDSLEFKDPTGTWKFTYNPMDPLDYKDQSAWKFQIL
# Sequence of ELF4 (Q99607 whole entry): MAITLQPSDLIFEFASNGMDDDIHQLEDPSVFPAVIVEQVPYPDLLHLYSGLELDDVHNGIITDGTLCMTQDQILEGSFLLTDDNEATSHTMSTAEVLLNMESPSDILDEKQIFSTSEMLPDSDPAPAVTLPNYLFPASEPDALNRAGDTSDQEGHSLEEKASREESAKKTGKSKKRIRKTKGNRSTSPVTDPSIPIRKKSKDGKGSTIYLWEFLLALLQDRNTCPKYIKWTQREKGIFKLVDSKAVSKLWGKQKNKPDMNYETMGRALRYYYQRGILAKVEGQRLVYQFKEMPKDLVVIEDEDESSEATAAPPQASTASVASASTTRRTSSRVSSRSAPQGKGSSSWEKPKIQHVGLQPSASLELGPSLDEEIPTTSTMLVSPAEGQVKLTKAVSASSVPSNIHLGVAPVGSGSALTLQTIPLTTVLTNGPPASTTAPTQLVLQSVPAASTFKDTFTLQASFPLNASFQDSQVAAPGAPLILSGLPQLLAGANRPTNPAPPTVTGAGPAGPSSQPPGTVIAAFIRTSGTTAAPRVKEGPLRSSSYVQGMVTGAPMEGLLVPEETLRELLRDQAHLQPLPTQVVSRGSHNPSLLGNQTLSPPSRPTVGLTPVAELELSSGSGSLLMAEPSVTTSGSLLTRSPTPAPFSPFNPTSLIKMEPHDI
# Sequence of ETV1 (P50549 whole entry): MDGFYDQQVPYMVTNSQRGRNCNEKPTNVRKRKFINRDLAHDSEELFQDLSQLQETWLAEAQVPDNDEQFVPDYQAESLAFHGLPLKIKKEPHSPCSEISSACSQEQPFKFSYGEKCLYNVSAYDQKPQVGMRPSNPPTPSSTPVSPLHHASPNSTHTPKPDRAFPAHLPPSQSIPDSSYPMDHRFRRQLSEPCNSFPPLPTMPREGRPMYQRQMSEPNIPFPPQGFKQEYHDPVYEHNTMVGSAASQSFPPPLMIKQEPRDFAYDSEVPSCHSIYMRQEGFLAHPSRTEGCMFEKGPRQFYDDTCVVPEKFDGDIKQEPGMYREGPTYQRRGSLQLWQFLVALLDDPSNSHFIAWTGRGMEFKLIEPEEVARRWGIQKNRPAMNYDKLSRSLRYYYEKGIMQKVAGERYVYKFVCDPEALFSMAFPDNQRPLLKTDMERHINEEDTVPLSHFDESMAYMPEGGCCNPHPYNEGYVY
# Sequence of HSF1 (Q00613 whole entry): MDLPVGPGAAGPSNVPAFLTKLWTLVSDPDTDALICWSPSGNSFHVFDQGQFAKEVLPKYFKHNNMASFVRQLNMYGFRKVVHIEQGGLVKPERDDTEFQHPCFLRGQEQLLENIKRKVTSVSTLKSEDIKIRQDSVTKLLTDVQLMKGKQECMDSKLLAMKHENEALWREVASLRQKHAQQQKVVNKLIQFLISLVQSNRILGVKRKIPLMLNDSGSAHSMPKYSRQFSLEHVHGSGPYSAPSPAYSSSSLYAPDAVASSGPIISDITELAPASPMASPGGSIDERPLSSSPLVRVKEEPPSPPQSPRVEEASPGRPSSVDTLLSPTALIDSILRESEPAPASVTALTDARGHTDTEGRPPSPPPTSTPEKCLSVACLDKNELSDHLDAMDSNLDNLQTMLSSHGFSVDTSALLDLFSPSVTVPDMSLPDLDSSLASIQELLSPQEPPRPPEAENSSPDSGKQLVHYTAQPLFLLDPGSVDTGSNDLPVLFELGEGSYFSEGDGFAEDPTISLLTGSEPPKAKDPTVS
# Sequence of ETV5 (P41161 whole entry): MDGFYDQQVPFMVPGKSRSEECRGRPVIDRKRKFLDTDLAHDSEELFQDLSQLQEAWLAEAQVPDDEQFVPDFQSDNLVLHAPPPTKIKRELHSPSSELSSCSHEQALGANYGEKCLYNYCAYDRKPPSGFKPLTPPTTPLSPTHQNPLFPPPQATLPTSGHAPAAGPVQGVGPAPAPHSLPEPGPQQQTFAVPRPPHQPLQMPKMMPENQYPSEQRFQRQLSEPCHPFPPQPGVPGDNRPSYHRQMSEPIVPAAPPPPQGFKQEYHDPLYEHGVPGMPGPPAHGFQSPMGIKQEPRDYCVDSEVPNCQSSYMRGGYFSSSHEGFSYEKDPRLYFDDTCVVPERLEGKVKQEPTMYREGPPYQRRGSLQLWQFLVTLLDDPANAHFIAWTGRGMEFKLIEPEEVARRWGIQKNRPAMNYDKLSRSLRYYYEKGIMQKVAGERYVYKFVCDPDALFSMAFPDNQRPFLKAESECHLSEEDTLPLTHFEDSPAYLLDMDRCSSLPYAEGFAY
# Sequence of SPIB (Q01892 whole entry): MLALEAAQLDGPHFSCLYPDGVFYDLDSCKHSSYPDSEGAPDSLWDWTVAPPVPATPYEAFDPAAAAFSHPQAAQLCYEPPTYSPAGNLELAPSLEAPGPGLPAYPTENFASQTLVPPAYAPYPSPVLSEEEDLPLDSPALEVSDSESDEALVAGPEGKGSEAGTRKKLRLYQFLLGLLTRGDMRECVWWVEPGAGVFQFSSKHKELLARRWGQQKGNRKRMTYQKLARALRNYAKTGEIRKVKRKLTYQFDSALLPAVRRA
# Sequence of ELF1 (P32519 whole entry): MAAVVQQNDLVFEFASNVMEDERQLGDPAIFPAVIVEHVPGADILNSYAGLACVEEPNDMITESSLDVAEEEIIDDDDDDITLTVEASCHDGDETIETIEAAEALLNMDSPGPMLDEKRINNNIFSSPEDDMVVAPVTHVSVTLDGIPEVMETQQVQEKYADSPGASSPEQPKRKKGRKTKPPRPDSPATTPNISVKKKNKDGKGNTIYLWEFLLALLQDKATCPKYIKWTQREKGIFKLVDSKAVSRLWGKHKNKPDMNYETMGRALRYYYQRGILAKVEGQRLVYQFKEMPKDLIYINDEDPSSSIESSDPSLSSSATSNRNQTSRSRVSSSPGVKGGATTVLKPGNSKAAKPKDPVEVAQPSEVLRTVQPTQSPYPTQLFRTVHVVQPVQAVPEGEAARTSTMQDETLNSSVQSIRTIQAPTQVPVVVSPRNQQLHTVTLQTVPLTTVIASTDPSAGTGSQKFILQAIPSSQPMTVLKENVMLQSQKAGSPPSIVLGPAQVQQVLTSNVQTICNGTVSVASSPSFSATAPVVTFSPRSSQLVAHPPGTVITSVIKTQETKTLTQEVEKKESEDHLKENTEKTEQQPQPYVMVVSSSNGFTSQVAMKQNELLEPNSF
sequence,measurement,setting,value
GCCTTC,binding signal,FLI1,"1.41 fold enrichment (6-mer frequency, TF over GST control)"
same,binding signal,ELK1,"1.51 fold enrichment (6-mer frequency, TF over GST control)"
same,binding signal,GABPA,"1.54 fold enrichment (6-mer frequency, TF over GST control)"
same,binding signal,ERG,"1.52 fold enrichment (6-mer frequency, TF over GST control)"
same,binding signal,ELF1,"1.58 fold enrichment (6-mer frequency, TF over GST control)"
same,binding signal,EHF,"1.43 fold enrichment (6-mer frequency, TF over GST control)"
same,binding signal,SPI1,"1.39 fold enrichment (6-mer frequency, TF over GST control)"
same,binding signal,SPIB,"1.54 fold enrichment (6-mer frequency, TF over GST control)"
same,binding signal,ELK3,"1.52 fold enrichment (6-mer frequency, TF over GST control)"
same,binding signal,FEV,"1.57 fold enrichment (6-mer frequency, TF over GST control)"
same,binding signal,ETV5,"1.56 fold enrichment (6-mer frequency, TF over GST control)"
same,binding signal,HSF1,"1.49 fold enrichment (6-mer frequency, TF over GST control)"
same,binding signal,SPIC,"1.71 fold enrichment (6-mer frequency, TF over GST control)"
same,binding signal,ELF4,"1.6 fold enrichment (6-mer frequency, TF over GST control)"
same,binding signal,ELK4,"1.64 fold enrichment (6-mer frequency, TF over GST control)"
same,binding signal,ETV2,"1.63 fold enrichment (6-mer frequency, TF over GST control)"
same,binding signal,ELF3,"1.41 fold enrichment (6-mer frequency, TF over GST control)"
same,binding signal,CRX,"1.2 fold enrichment (6-mer frequency, TF over GST control)"
same,binding signal,ETV1,"1.66 fold enrichment (6-mer frequency, TF over GST control)"
